# High-throughput results deposited in PubChem BioAssay by National Center for Advancing Translational Sciences (NCATS).
# Shown is part of a subset that was picked to be rich in hits.
# VACV Venus inh = inhibitors of vaccinia virus (Venus reporter). Potency, µM (series often up to 36.5 µM), inactives show at the top dose activity change, negative = inhibition, most hits filed as inhibitors. Vaccinia virus Venus reporter expression, fluorescence. actives 0.46% (n = 330,000). AID 720580; calls by dose curve; tested in A549 cells; note: potency is the fitted concentration of half-maximal effect; % is set by controls: 0 for no effect and ±100 for the full control effect; nearly all actives have a fitted effect of over 30% in size
# LASV entry inh = blocks Lassa virus binding to or entry into cells; Lassa virus pseudotype entry inhibition, cell reporter; Potency, µM (doses to about 37.9 µM), inactives show at the highest dose activity change, negative = inhibition, most hits filed as inhibitors; actives 1.2% (n = 300,000); calls by dose curve; tested in HEK293 cells; note: potency is the fitted concentration of half-maximal effect; % is set by controls: 0 for no effect and ±100 for the full control effect; nearly all actives have a fitted effect of over 50% in size
# Shiga inhibitor = Shiga toxin inhibition | inhibition, % at 38.7 µM | Vero cells, Shiga toxin protein synthesis inhibition reporter | AID 2315 | actives 9.2% (n = 290,000); in the data active = inhibition mostly above about 28%, no sharp cut-off; inactive = mostly below about 43%; note: 0% is about no effect
# Cycloheximide cs = counter-screen for Shiga toxin inhibitors: cycloheximide protein synthesis inhibition | cell reporter, cycloheximide protein synthesis inhibition counterscreen | max response, % | actives 12% (n = 300,000) | AID 2314; in the data active = max response mostly above about 13%, no sharp cut-off; inactive = mostly below about 14%; note: read at 38.3 µM for the half of the compounds with a filed dose; 0% is about no effect
# Vaccinia mCherry = inhibitors of vaccinia virus infection (mCherry reporter signal). AID 720579. Vaccinia virus mCherry reporter infection, fluorescence. Potency, µM (series often up to 36.5 µM), inactives show at the top dose activity change, negative = inhibition, usual class: inhibitors. actives 0.63% (n = 310,000); calls by dose curve; tested in A549 cells; note: potency is the fitted concentration of half-maximal effect; % is set by controls: 0 for no effect and ±100 for the full control effect; nearly all actives have a fitted effect of over 35% in size
# MARV entry inh = Marburg virus entry inhibition; actives 1.8% (n = 300,000); AID 540276; Potency, µM (top dose mostly 37.8 µM), inactives show top-dose activity change, negative = inhibition, most hits filed as inhibitors; Marburg virus pseudotyped entry inhibition, cell reporter; calls by dose curve; tested in HEK293 cells; note: potency is the fitted concentration of half-maximal effect; % is set by controls: 0 for no effect and ±100 for the full control effect
# * = called active by the depositor; i = inactive; ? = inconclusive; / = no result given; [ ] = another dose, or the depositor's remark.
SMILES,VACV Venus inh,LASV entry inh,Shiga inhibitor,Cycloheximide cs,Vaccinia mCherry,MARV entry inh
Cc1cccc(NC(=O)c2ccc(N3CCCCC3)c([N+](=O)[O-])c2)n1,-17%,?,69*,46*,-13%,?
CCCc1nn(C)c(C(=O)Nc2ccc(Cl)cc2)c1Cl,-12%,?,43,25*,-5%,17%
Cc1ccc(N2CCN(C(=O)C3CCN(c4ncnc5c4nc4n5CCCCC4)CC3)CC2)c(C)c1,-25%,?,/,/,-14%,/
COc1cc(/C=C(\C#N)c2nc3ccc(C)cc3[nH]2)c([N+](=O)[O-])cc1OC,-23%,?,8,-1,-27%,?
Nc1nonc1C(=O)NCCNC(=O)c1cccc(Cl)c1,-14%,2%,-2,-6,-21%,5%[46.1 µM]
Cc1cccc(NC(=O)c2ccc(N(C)C3CCCCC3)c([N+](=O)[O-])c2)n1,-9%,?,58*,21*,7%,?
Cc1cccc(Cn2cc(C(=O)c3ccccc3)c(=O)c3cc4c(cc32)OCO4)c1,-6%,2%[46.1 µM],/,/,-7%,?
COc1cc(-c2cc(C(=O)N3CCN(c4ccccn4)CC3)c3ccccc3n2)cc(OC)c1OC,/,-24%,-10,1,/,?
COc1ccccc1-c1ccc(SCC(=O)NC2CCCC2)nn1,-6%,-1%,/,/,-14%,-10%
CCCc1nn(C)c(C(=O)Nc2ccccc2)c1Cl,-10%,?,72*,92*,i,?
N#C/C(=C\c1ccc[nH]1)C(=O)Nc1ccccc1Cl,-6%,27%[46.1 µM],61*,33*,-10%,2%[46.1 µM]
Cc1cccc(NC(=O)c2ccc(S(=O)(=O)N3CCOCC3)cc2)n1,/,/,10,4,/,/
O=C(CCc1nnc(-c2ccccc2)o1)NC1CCCCC1,/,/,64.5*,44.0*,/,/
COc1ccc(CN2CCN(Cc3nc4ccccc4s3)CC2CCO)c(C)c1C (centres undefined),/,/,-1,-2,/,/
CCC(=O)Nc1ccc2c(c1)ncn2-c1ccccc1OC,-15%,11%,24,7,/,?
N#C/C(=C\c1ccc[nH]1)C(=O)Nc1ccccc1F,-15%,24%[46.1 µM],74*,34*,i,?
N#C/C(=C\c1cccc(Cl)c1)C(=O)c1ccccc1,-12%,/,-3,-2,i,/
Cc1ccc(-c2ccc(SCC(=O)Nc3cc(C)on3)nn2)cc1,-7%,0%,13,6,-11%,-20%[46.1 µM]
COc1ccc(-c2ccc(SCC(=O)Nc3cc(C)on3)nn2)cc1OC,-10%,-10%[14.3 µM],100*,22*,-19%,?
COc1ccccc1-c1ccc(SCC(=O)NC2CCCCC2)nn1,-20%,1%,-4,-2,i,-22%
COc1cc(OC)cc(C(=O)NC(=S)Nc2nnn(C)n2)c1,-8%,11%,7,-4,-15%,10%
CSc1nsc(N/N=C/c2ccc3c(c2)OCO3)c1C#N,/,/,84.0*,41.0*,/,/
CCCC[C@]12Cc3c(ccc4ccccc34)[C@H](O1)C1=C(O2)C(=O)c2ccccc2C1=O,/,/,/,/,/,22%[14.2 µM]
CC(=O)Nc1ccc2c(c1)ncn2-c1ccccc1,-8%,3%,56*,49*,-27%,?
O=C(Nc1cccnc1)c1ccc(N2CCOCC2)c([N+](=O)[O-])c1,/,/,-2,1,/,/
SMILES,VACV Venus inh,LASV entry inh,Shiga inhibitor,Cycloheximide cs,Vaccinia mCherry,MARV entry inh
COc1cccc(-c2ccc(SCC(=O)NC3CCCCC3)nn2)c1,-8%,?,14,20*,-13%,-1%
CN1OC[C@@H]2CN(Cc3ccc(Cl)cc3)[C@H](c3ccc(N4CCCCC4)cc3)C[C@@H]21,-4%,/,/,/,i,/
C=CCC1(Cl)C(=O)C(Cl)=C(N2CCN(C)CC2)C1(OC)OC (centres undefined),/,/,1,-4,/,/
Cc1ccc2nc(/C(C#N)=C\c3cc(O)ccc3[N+](=O)[O-])[nH]c2c1,-8%,1%,33,36*,1%,25%[46.1 µM]
Cc1cccc(NC(=O)c2ccc(NC(C)c3ccccc3)c([N+](=O)[O-])c2)n1 (centres undefined),-22%,10%[46.1 µM],19,16,-1%,19%[46.1 µM]
Cc1c(N2C(=O)/C(=C/c3ccc(N(C)C)cc3)N(C)C2=S)c(=O)n(-c2ccccc2)n1C,283%,-2%[46.1 µM],/,/,-15%,?
Cc1cccc(NC(=O)c2ccc(N3CCOCC3)c([N+](=O)[O-])c2)n1,7%,1%,72*,38*,-7%,-20%
CN(C)c1ccnc2sc(C(=O)NCc3ccccc3)c(N)c12,-13%,?,56,21,i,11%
COc1ccc(/C=C(\C#N)c2nc3ccc(C)cc3[nH]2)cc1Oc1ccc(C(F)(F)F)cc1[N+](=O)[O-],-5%,19%,-12,12,-9%,-28%
O=C(Nc1cccnc1)c1ccc(N2CCCC2)c([N+](=O)[O-])c1,-11%,12%,48,29*,-14%,22%[46.1 µM]
CCC(=O)Nc1ccc2c(c1)ncn2-c1ccccc1,/,?,85*,33*,/,0%
COc1ccc(NC(=O)/C(C#N)=C/c2ccc[nH]2)c(OC)c1,/,/,-20,11,/,/
Cc1cc(/C=C(\C#N)C(=O)Nc2ccccc2F)c(C)[nH]1,-9%,?,64*,46*,i,?
O=C(NC1CCC1)C1CCC(=O)N(Cc2ccccc2F)C1 (centres undefined),/,/,8,32*,/,/
COc1ccc(S(=O)(=O)NCCc2c[nH]c3ccc(Cl)cc23)cc1,-18%,-25%,-3,1,-21%,-4%
Cc1cc(/C=C(\C#N)C(=O)NCc2ccco2)c(C)[nH]1,-15%,16%,9,11,/,17%
CCSc1ccc(C(=O)Nc2cccc(C)n2)cc1[N+](=O)[O-],2%,-8%,23*,10.0*,24%,13%
N#C/C(=C\c1ccc[nH]1)C(=O)c1ccccc1,-7%,-9%[46.1 µM],99*,33*,-21%,?
CCCc1ccc(-c2cc(C(=O)N3CCN(c4ccccn4)CC3)c3ccccc3n2)cc1,/,/,31,49*,/,/
CC#CCN(Cc1ccco1)C(=O)C1CCC(=O)N(Cc2ccccc2F)C1 (centres undefined),-1%,?,29,32*,-10%,13%
COc1ccc(-c2ccc(SCC(=O)NC3CCCC3)nn2)cc1OC,-15%,?,52*,27*,i,4%
COc1ccc(-c2cc(C(=O)N3CCN(c4ccccn4)CC3)c3ccccc3n2)cc1,-30%,?,75*,43*,-23%,?
Cc1ncc2c(c1CNC(=O)c1ccc3c(c1)OCO3)CCN(C(=O)/C=C/c1ccccc1Cl)C2,-8%,/,/,/,-8%,/
Cc1ccc2nc(/C(C#N)=C\c3ccc(Oc4ccc(C(F)(F)F)cc4[N+](=O)[O-])cc3)[nH]c2c1,-9%,-2%,79*,31*,-14%,?
COc1cc(/C=C(\C#N)c2nc3ccc(C)cc3[nH]2)cc([N+](=O)[O-])c1O,-19%,7%[46.1 µM],56*,30*,?,?
